From the supplement of paper PMC6555819 come the findings set out here.

The test system of one experiment is PPARg DBDmut IVT, anti-PPARg (DBD mutation: PPARg1 K132A/R137A, NR concentration 270 nM). Kind of experiment: PBM binding z-score (relative to random genomic background probes); higher = stronger binding; sequences stand for … in GC…GCGATTGACAGCGTAGAATGAAGG
In outline: (§1)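 Binding z-scores were set against random background probes. The data came from custom Agilent 4×180K protein-binding microarrays carrying double-stranded probes with 34-nt variable regions, incubated 1 h with ligand-free nuclear receptor dimers. Partner-specific antibodies detected binding, and scanned fluorescence was regression-normalized.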
Sequence TCAGACACGTGAAGGTAACTCAGGTACGCAGTCG came in with a PBM binding z-score of -0.175.
Regarding CCTACTGGGCCATTCAAAGGTCATTGATCATATG, the PBM binding z-score is -0.542.
The same measure, in the same setting: the figure for CGTCAAAGTTCAAGGTAACGTATCAGAAAGCAGC is -0.101; for CCGTGTAGGTTATGGGGCATTCAGGCAACGGTGA it is -0.904.
Same read-out and setting: under CGTCCAAGGTCAATGCTAGGTCCGTGAAAGCATT stands -0.534.
In turn, TCTTGTAGATCAAGCAGGTTACGAAAGCCTGAGT returned a PBM binding z-score of 0.435.
ATCTCTAGGTAAAGTTCAGTGCAAGATCGATAGA came in with a PBM binding z-score of 1.22.
AGTCAAAGTTCATCTAGGTGACGTAAGATATGCT had a PBM binding z-score of 1.41.
CGTCCAAGATCAGAGAGGTCAGTGAATGCCGAGT: the PBM binding z-score is -0.769.
As for CAGCCTAGGTCAGAGCCAGTATAGGAGGAACGTT, the PBM binding z-score is -1.
Still for that read-out and setting: the figure for GCTAGCTGGTCAGTAAAAGGTCACACACCGGTCG is -0.213; for TCTGCTAGCTCAACGATGGTCAGCTAATCTGCTA it is -0.143; for AGAATGAGGTTATACGTAGATTAGGGAAGAAAGT it is 1.
Sequence TCTTGTAGATCAATTGAGGTTAAGAAAGTGCGCT showed a PBM binding z-score of 0.929.
The sequence GGAACGAGGGCAACTTGATAGCAGAGTTTGATGG yielded a PBM binding z-score of 0.0207.
Turning to TCGAGTAAGTTAGGGGCATTCAGAATGGCGTCGA, the PBM binding z-score was -0.704.
Still for that read-out and setting: under CCTACTGGGCCAAAGGTCATTGCTTCCAATGCTC stands 0.248; under TTACCAAGGTGAAGATCGTTGATCCCTCTGTAGA, 0.0725; under CCAGGCAGGTGAAAGGTAACTCAGTCTGGTACGC, -0.814.
As to CCTCGGAGGACAGAAGGTCAGAGGTGTCCGCTTT, the PBM binding z-score was -1.55.
Sequence GCGACTGGGGCAAAGCAGGTTACCATTAGGTTGG showed a PBM binding z-score of -0.886.
Sequence TCTCGGAGAACACGAAAGGTCAGAGCTCGACATC gave a PBM binding z-score of -0.197.
Take CCTTACGGGTCAAGAGGTTATAGCACGACGAGCG: the PBM binding z-score was 0.102.
TAGCCTAGGTCGTGGGCCAGTATACCACGCGAAC displayed a PBM binding z-score of -1.24.
For TCATATAGGTAAATGCTAGGTGAAGGTCCGATCT, the PBM binding z-score stood at 0.608.
In turn, CCGAGTAGGTTATGGGGCATTCTGGCAACGGTGA yielded a PBM binding z-score of -1.42.
The same measure, in the same setting: the figure for TCATATAGGTTAACAGGTGAAAGTCCGTAAGTTA is 1.92; for CCTCGGAGGACAGAAGGTCAGAGATGTCCGCTTT it is -1.27.
The sequence GCTTGTAGATCAATGTTAAGAAAGACTAAGCTAA returned a PBM binding z-score of 0.113.
Consider GGAACGAAGGCAAGTTGATAGCAGAGTTTGATGG, for which the PBM binding z-score is -0.632.
CCTAGTTGGCCAGGAGGTCACACACCGGATATGA displayed a PBM binding z-score of -0.0399.
Turning to GATACAGGATCAAGGCCAGAGTACGCGTATTGAT, the PBM binding z-score came to 0.288.
Still for that read-out and setting: under ATATGTAGGTTATCGAGTCATTCAGTTTGCGCAT stands 2.73.
Same read-out and setting: the figure for ACTATCAGTTGACTTAGGGCAACCGATACGACGC is 0.545; for CATACAAGGTCAGCTAGGCCAGAGTAGGGACGGC it is 1.12.
The sequence CGTCGAAGTTCAACTAAGGTAACGTAAAGCACGC displayed a PBM binding z-score of 0.194.
ATATGTAGGTTATATCCGGGTCATTCAGGCTATG gave a PBM binding z-score of 2.59.
Same read-out and setting: the figure for TCTGGTTGGTCACGGAGGTCACACACGACGGGTA is 1.67; for TCGAGTAGGTTAGTCGGGGCATGCAGCCAACATA it is -1.65; for CCTAACGGGTCACGAGGTTATAGCACGACGAGCG it is 0.866.

A further experiment concerns PPARg homodimer (NR concentration 180 nM). Described as above. The gist of the method: as §1
Regarding TCAGACACGTGAAGGTAACTCAGGTACGCAGTCG, the PBM binding z-score was determined as 0.0115.
On the same count and under the same terms, under CCTACTGGGCCATTCAAAGGTCATTGATCATATG stands 2.61; under CGTCAAAGTTCAAGGTAACGTATCAGAAAGCAGC, 2.73; under CCGTGTAGGTTATGGGGCATTCAGGCAACGGTGA, 1.42.
As to CGTCCAAGGTCAATGCTAGGTCCGTGAAAGCATT, the PBM binding z-score worked out at 3.68.
In turn, TCTTGTAGATCAAGCAGGTTACGAAAGCCTGAGT yielded a PBM binding z-score of 0.37.
As to ATCTCTAGGTAAAGTTCAGTGCAAGATCGATAGA, the PBM binding z-score was determined as 2.51.
Still for that read-out and setting: under AGTCAAAGTTCATCTAGGTGACGTAAGATATGCT stands 3.65; under CGTCCAAGATCAGAGAGGTCAGTGAATGCCGAGT, 2.69.
Consider CAGCCTAGGTCAGAGCCAGTATAGGAGGAACGTT, for which the PBM binding z-score was found to be 0.951.
On to GCTAGCTGGTCAGTAAAAGGTCACACACCGGTCG, for which the PBM binding z-score worked out at 5.71.
With TCTGCTAGCTCAACGATGGTCAGCTAATCTGCTA, the PBM binding z-score is -1.44.
In turn, AGAATGAGGTTATACGTAGATTAGGGAAGAAAGT showed a PBM binding z-score of 0.912.
On the same count and under the same terms, under TCTTGTAGATCAATTGAGGTTAAGAAAGTGCGCT stands 0.486; under GGAACGAGGGCAACTTGATAGCAGAGTTTGATGG, 0.796.
The sequence TCGAGTAAGTTAGGGGCATTCAGAATGGCGTCGA registered a PBM binding z-score of 0.141.
For CCTACTGGGCCAAAGGTCATTGCTTCCAATGCTC, the PBM binding z-score stood at 2.84.
TTACCAAGGTGAAGATCGTTGATCCCTCTGTAGA gave a PBM binding z-score of 0.177.
As to CCAGGCAGGTGAAAGGTAACTCAGTCTGGTACGC, the PBM binding z-score came to 1.59.
On the same count and under the same terms, the figure for CCTCGGAGGACAGAAGGTCAGAGGTGTCCGCTTT is 0.853; for GCGACTGGGGCAAAGCAGGTTACCATTAGGTTGG it is 0.27.
The sequence TCTCGGAGAACACGAAAGGTCAGAGCTCGACATC yielded a PBM binding z-score of 1.7.
Same read-out and setting: under CCTTACGGGTCAAGAGGTTATAGCACGACGAGCG stands 2.77; under TAGCCTAGGTCGTGGGCCAGTATACCACGCGAAC, -0.437; under TCATATAGGTAAATGCTAGGTGAAGGTCCGATCT, 0.952.
The sequence CCGAGTAGGTTATGGGGCATTCTGGCAACGGTGA yielded a PBM binding z-score of 1.24.
As for TCATATAGGTTAACAGGTGAAAGTCCGTAAGTTA, the PBM binding z-score came to 1.58.
Take CCTCGGAGGACAGAAGGTCAGAGATGTCCGCTTT: the PBM binding z-score was 1.03.
Still for that read-out and setting: under GCTTGTAGATCAATGTTAAGAAAGACTAAGCTAA stands -0.551; under GGAACGAAGGCAAGTTGATAGCAGAGTTTGATGG, -0.995; under CCTAGTTGGCCAGGAGGTCACACACCGGATATGA, 2.61.
In the case of GATACAGGATCAAGGCCAGAGTACGCGTATTGAT, the PBM binding z-score is -0.0406.
In turn, ATATGTAGGTTATCGAGTCATTCAGTTTGCGCAT displayed a PBM binding z-score of 1.91.
ACTATCAGTTGACTTAGGGCAACCGATACGACGC displayed a PBM binding z-score of 0.231.
Regarding CATACAAGGTCAGCTAGGCCAGAGTAGGGACGGC, the PBM binding z-score came to 2.33.
Sequence CGTCGAAGTTCAACTAAGGTAACGTAAAGCACGC yielded a PBM binding z-score of 1.47.
On to ATATGTAGGTTATATCCGGGTCATTCAGGCTATG, for which the PBM binding z-score was determined as 3.38.
The sequence TCTGGTTGGTCACGGAGGTCACACACGACGGGTA came in with a PBM binding z-score of 4.27.
In turn, TCGAGTAGGTTAGTCGGGGCATGCAGCCAACATA gave a PBM binding z-score of -0.293.
On the same count and under the same terms, under CCTAACGGGTCACGAGGTTATAGCACGACGAGCG stands 2.3.
